Common to all, as to experiment: DAPPL (digital affinity profiling via proximity ligation, sequencing); 10 mM Tris-HCl pH 7.5, 50 mM NaCl, 1 mM DTT, 4% glycerol, room temperature, 30 min; GST-TFs on glutathione beads, 16-mer random dsDNA library, 0.1% formaldehyde crosslink after washing; high values mean tight binding
Conditions in all cases: protein: recombinant; tags: N-terminal GST; dsDNA, one strand shown

Assay [1] has as its target T1, ERF (Homo sapiens, UniProt P50548 1-548).
T1 sequence: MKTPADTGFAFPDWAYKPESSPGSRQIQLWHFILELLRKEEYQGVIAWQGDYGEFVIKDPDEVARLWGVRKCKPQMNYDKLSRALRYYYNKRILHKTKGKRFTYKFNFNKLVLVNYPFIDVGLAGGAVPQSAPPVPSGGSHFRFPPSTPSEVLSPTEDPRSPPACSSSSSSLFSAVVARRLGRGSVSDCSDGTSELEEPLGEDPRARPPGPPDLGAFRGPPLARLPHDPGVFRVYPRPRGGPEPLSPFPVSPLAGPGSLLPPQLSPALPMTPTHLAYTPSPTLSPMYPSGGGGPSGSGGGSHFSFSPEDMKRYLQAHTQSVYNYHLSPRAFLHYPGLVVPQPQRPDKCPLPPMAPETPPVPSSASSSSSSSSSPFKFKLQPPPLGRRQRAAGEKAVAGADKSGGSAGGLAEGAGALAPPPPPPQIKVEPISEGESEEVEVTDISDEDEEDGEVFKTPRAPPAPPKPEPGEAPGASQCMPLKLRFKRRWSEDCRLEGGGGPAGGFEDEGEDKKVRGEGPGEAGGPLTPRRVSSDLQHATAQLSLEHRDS
An outline of the steps:
(§1)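 Binding signal is each hexamer's read frequency for a factor divided by its frequency in the tag-only sample. The factors were GST-fused human transcription factors from yeast, captured on glutathione beads, DNA-barcoded and pooled with that sample. Pools were incubated with 200 nmole of a random double-stranded 16-mer DNA library in Tris/NaCl/DTT/glycerol buffer at room temperature for 30 min, then washed, crosslinked with 0.1% formaldehyde, proximity-ligated with BsaI/T4 ligase (1 h, 37 °C), PCR-amplified and sequenced on an Illumina NextSeq500.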

Assay [2] deals with T2, ETV3L (Homo sapiens, UniProt Q6ZN32 1-361).
T2 sequence: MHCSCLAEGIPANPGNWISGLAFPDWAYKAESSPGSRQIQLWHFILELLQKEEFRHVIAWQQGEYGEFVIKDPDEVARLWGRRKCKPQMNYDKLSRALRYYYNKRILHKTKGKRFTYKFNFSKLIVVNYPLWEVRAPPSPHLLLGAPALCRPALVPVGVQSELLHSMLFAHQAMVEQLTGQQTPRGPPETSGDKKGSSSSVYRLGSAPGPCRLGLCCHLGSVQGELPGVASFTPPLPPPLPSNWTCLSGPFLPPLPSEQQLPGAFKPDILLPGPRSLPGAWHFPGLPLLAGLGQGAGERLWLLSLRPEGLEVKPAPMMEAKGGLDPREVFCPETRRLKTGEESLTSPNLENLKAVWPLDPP
An outline of the steps: as §1

Assay [3] concerns the target T3, ETS2 (Homo sapiens, UniProt P15036 1-469).
T3 sequence: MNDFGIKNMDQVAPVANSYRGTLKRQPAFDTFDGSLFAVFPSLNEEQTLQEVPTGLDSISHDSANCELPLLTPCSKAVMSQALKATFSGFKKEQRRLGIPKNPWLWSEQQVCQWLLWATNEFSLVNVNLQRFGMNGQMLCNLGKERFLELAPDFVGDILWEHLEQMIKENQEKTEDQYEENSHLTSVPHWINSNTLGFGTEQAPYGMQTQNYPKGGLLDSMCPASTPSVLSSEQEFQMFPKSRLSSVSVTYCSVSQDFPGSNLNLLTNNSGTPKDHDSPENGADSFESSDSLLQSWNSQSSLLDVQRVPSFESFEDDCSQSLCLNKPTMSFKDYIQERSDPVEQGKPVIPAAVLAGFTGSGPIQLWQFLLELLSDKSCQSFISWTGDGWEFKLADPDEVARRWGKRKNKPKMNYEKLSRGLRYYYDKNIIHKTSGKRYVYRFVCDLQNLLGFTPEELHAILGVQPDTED
An outline of the steps: as §1

Assay [4] addresses T4, SPDEF (Homo sapiens, UniProt O95238 1-335).
T4 sequence: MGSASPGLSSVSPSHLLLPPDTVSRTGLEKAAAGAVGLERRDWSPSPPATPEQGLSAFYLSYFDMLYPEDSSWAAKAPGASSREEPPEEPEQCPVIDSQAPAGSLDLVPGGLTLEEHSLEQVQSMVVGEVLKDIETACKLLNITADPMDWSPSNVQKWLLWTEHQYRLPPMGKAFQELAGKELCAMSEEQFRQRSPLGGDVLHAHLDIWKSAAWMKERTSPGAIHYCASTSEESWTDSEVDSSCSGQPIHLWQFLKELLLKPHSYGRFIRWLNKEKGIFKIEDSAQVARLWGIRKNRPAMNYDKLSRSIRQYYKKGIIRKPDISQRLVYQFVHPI
An outline of the steps: as §1

The target in assay [5] is T5, ETV7 (Homo sapiens, UniProt Q9Y603 1-341).
T5 sequence: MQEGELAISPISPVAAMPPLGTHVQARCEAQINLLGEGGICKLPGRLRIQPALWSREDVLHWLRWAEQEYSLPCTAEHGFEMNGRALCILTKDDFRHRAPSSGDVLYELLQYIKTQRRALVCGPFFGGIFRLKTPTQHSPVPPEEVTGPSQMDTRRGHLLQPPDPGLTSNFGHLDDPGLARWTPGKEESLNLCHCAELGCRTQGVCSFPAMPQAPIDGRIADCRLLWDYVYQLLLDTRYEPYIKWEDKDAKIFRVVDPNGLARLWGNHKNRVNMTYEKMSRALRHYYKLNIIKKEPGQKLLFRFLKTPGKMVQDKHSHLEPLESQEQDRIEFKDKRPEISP
An outline of the steps: as §1

In assay [6] the target is T6, ELF5 (Homo sapiens, UniProt Q9UKW6-2 1-255).
T6 sequence: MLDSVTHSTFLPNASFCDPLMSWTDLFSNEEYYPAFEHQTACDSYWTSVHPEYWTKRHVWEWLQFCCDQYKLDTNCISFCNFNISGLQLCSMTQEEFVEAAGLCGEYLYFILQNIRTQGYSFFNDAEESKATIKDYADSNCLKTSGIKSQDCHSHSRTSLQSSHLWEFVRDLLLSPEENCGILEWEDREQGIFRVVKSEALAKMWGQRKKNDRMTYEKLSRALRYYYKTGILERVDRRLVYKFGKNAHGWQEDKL
An outline of the steps:
as §1

Assay [7] addresses T7, ETV3 (Homo sapiens, UniProt P41162-2 1-143).
T7 sequence: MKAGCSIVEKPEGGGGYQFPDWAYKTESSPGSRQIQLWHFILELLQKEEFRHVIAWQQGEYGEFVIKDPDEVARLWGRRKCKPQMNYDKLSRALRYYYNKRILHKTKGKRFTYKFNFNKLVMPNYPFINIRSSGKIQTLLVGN
An outline of the steps: as §1

The target of assay [8] is ETV6 (Homo sapiens, UniProt P41212 1-452). An outline of the steps: as §1
Chain of ETV6 (P41212 whole entry): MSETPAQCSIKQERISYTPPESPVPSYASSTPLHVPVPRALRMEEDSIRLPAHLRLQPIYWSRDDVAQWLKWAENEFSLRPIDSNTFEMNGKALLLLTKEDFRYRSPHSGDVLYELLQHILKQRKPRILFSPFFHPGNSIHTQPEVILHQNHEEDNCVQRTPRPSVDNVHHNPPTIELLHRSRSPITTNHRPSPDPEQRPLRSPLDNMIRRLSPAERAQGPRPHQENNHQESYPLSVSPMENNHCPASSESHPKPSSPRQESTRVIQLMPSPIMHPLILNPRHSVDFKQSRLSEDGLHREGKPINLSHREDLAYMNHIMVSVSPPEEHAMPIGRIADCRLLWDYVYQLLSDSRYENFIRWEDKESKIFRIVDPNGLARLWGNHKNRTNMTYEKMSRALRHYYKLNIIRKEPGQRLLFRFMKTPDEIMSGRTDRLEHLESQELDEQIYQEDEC

For the sequence TTTCTA, the binding signal was 1.32 fold enrichment (6-mer frequency, TF over GST control) in assay [1]; 1.3 fold enrichment (6-mer frequency, TF over GST control) in assay [2]; 1.37 fold enrichment (6-mer frequency, TF over GST control) in assay [3]; 1.39 fold enrichment (6-mer frequency, TF over GST control) in assay [4]; 1.37 fold enrichment (6-mer frequency, TF over GST control) in assay [5]; 1.31 fold enrichment (6-mer frequency, TF over GST control) in assay [6]. Moreover, the binding signal in assay [7] is 1.38 fold enrichment (6-mer frequency, TF over GST control); in assay [8], 1.25 fold enrichment (6-mer frequency, TF over GST control).
As for CCACTT, the binding signal was 1.9 fold enrichment (6-mer frequency, TF over GST control) in assay [1]; 1.79 fold enrichment (6-mer frequency, TF over GST control) in assay [2]; 1.84 fold enrichment (6-mer frequency, TF over GST control) in assay [3]; 1.69 fold enrichment (6-mer frequency, TF over GST control) in assay [4]; 1.78 fold enrichment (6-mer frequency, TF over GST control) in assay [5]; 1.89 fold enrichment (6-mer frequency, TF over GST control) in assay [6]. Moreover, the binding signal in assay [7] is 1.97 fold enrichment (6-mer frequency, TF over GST control); in assay [8], 1.85 fold enrichment (6-mer frequency, TF over GST control).
Take CTTAGG: the binding signal in assay [1] was 1.12 fold enrichment (6-mer frequency, TF over GST control); in assay [2], 1.01 fold enrichment (6-mer frequency, TF over GST control); in assay [3], 1.23 fold enrichment (6-mer frequency, TF over GST control); in assay [4] it was 1.06 fold enrichment (6-mer frequency, TF over GST control); in assay [5], 1.17 fold enrichment (6-mer frequency, TF over GST control); in assay [6], 1.11 fold enrichment (6-mer frequency, TF over GST control). In addition, the binding signal is 1.1 fold enrichment (6-mer frequency, TF over GST control) in assay [7] and 1.15 fold enrichment (6-mer frequency, TF over GST control) in assay [8].
For TTATCC, the binding signal in assay [1] was 1.44 fold enrichment (6-mer frequency, TF over GST control); in assay [2] it was 1.38 fold enrichment (6-mer frequency, TF over GST control); in assay [3], 1.51 fold enrichment (6-mer frequency, TF over GST control); in assay [4], 1.76 fold enrichment (6-mer frequency, TF over GST control); in assay [5] it was 1.44 fold enrichment (6-mer frequency, TF over GST control); in assay [6], 1.56 fold enrichment (6-mer frequency, TF over GST control). Further, the binding signal is 1.51 fold enrichment (6-mer frequency, TF over GST control) in assay [7] and 1.47 fold enrichment (6-mer frequency, TF over GST control) in assay [8].
Take TAGTTC: the binding signal in assay [1] was 1.29 fold enrichment (6-mer frequency, TF over GST control); in assay [2], 1.44 fold enrichment (6-mer frequency, TF over GST control); in assay [3], 1.43 fold enrichment (6-mer frequency, TF over GST control); in assay [4] it was 1.5 fold enrichment (6-mer frequency, TF over GST control); in assay [5], 1.31 fold enrichment (6-mer frequency, TF over GST control); in assay [6] it was 1.41 fold enrichment (6-mer frequency, TF over GST control). The binding signal is 1.49 fold enrichment (6-mer frequency, TF over GST control) in assay [7] and 1.41 fold enrichment (6-mer frequency, TF over GST control) in assay [8].
In the case of ATGCTT, the binding signal is 1.27 fold enrichment (6-mer frequency, TF over GST control) in assay [1]; 1.36 fold enrichment (6-mer frequency, TF over GST control) in assay [2]; 1.28 fold enrichment (6-mer frequency, TF over GST control) in assay [3]; 1.32 fold enrichment (6-mer frequency, TF over GST control) in assay [4]; 1.33 fold enrichment (6-mer frequency, TF over GST control) in assay [5]; 1.38 fold enrichment (6-mer frequency, TF over GST control) in assay [6]. Further, the binding signal is 1.31 fold enrichment (6-mer frequency, TF over GST control) in assay [7] and 1.3 fold enrichment (6-mer frequency, TF over GST control) in assay [8].
Consider TCCTTG, for which the binding signal in assay [1] was 1.39 fold enrichment (6-mer frequency, TF over GST control); in assay [2], 1.29 fold enrichment (6-mer frequency, TF over GST control); in assay [3], 1.28 fold enrichment (6-mer frequency, TF over GST control); in assay [4], 1.48 fold enrichment (6-mer frequency, TF over GST control); in assay [5] it was 1.22 fold enrichment (6-mer frequency, TF over GST control); in assay [6] it was 1.95 fold enrichment (6-mer frequency, TF over GST control). In addition, the binding signal in assay [7] is 1.36 fold enrichment (6-mer frequency, TF over GST control); in assay [8], 1.19 fold enrichment (6-mer frequency, TF over GST control).
For the sequence TCTTAT, the binding signal is 1.24 fold enrichment (6-mer frequency, TF over GST control) in assay [1]; 1.29 fold enrichment (6-mer frequency, TF over GST control) in assay [2]; 1.31 fold enrichment (6-mer frequency, TF over GST control) in assay [3]; 1.24 fold enrichment (6-mer frequency, TF over GST control) in assay [4]; 1.25 fold enrichment (6-mer frequency, TF over GST control) in assay [5]; 1.29 fold enrichment (6-mer frequency, TF over GST control) in assay [6]. For the same sequence, the binding signal in assay [7] is 1.23 fold enrichment (6-mer frequency, TF over GST control); in assay [8] it was 1.3 fold enrichment (6-mer frequency, TF over GST control).

These data come from publication PMC7862700, “An all-to-all approach to the identification of sequence-specific readers for epigenetic DNA modifications on cytosine”.
